Assay results: ChEMBL document CHEMBL4513135, “CO-ADD screening of IQOG CSIS (Spain) compounds”
The whole screen tested about 23,000 compounds, of which about 30 (0.1%) showed an effect of 50% or more. Only a selection was taken, and strong results are over-represented in it overall. Entries with a potency or affinity are not part of this list.

System: Pseudomonas aeruginosa
Details: Concentration 32 ug.mL-1; ASSAY_TEST Inhibition of Bacterial Growth; detection method Absorption (OD600); MEDIA CAMHB; plate type 384well; NBS; CORNING #3640; time 18 hr

| Compound | Inhibition [%] |
| --- | --- |
| COc1cccc(C2c3c(nc4c(c3N)CCCC4)Oc3ccc4ccccc4c32)c1 (configuration not stated) | 38.82 |
| CNC(=O)NC1(C(=O)O)CC1c1ccccc1 (configuration not stated) | 50.33 |
| COC(=O)C1(NC(=O)c2ccccc2)CC1c1ccccc1 (configuration not stated) | 23.63 |
| CC(C)NNC(=O)Cc1c[nH]c2ccccc12 | 53.17 |
| Nc1c2c(nc3c1c1ccccc1n3Cc1ccccc1)CCCC2 | 35.2 |
| C#CCN(C)Cc1cc2cc(OCCC3CCN(Cc4ccccc4)CC3)ccc2n1C.Cl | 5.95 |
| COc1ccc(C2c3c(nc4c(c3N)CCCC4)Oc3ccc4ccccc4c32)cc1 (configuration not stated) | 16.04 |
| CCOC(=O)/C(C#N)=C\c1ccc([N+](=O)[O-])cc1 | 5.37 |
| COc1ccc(C=C2N=C(c3ccccc3)OC2=O)cc1 | 9.34 |
| CCCC(C)NNC(=O)Cc1c[nH]c2ccccc12 (configuration not stated) | 22.46 |
| CNC(=O)c1c(Cl)c2cc(OCc3ccccc3)ccc2n1C | 34.06 |
| CN(N=O)C(=O)NC1(C(=O)O)CC1c1ccccc1 (configuration not stated) | 47.22 |
| COc1ccc(C=C2N=C(c3ccccc3)SC2=O)cc1 | 50.12 |
| N#Cc1cc(C#N)c(N2CCCC2)nc1N1CCCC1 | 50.45 |
| COc1ccc2cc(C3C(C(C)=O)=C(C)Oc4nc5c(c(N)c43)CCC5)c(Cl)nc2c1 (configuration not stated) | 8.84 |
| O=C(Cc1c[nH]c2ccccc12)NNCc1ccccc1 | 23.11 |
| N#Cc1cc(C#N)c(N2CCCC2)nc1N | 9.99 |
| C#CCN(C)Cc1cc2cc(OCCCCC3CCN(Cc4ccccc4)CC3)ccc2n1C.Cl | 51.07 |
| N#CC1=C(N)Oc2c(ccc3ccccc23)C1c1ccc(O)cc1 (configuration not stated) | 17.58 |
| CC1=NC(=Cc2ccccc2)C(=O)S1 | 24.56 |
| Cl.N#Cc1cc(C#N)c(N2CCCC2)nc1Cl | 9.12 |
| C#CCN(C)Cc1cc2cc(OCCCCC3CCN(Cc4ccccc4)CC3)ccc2n1C | 12.81 |
